These results are taken from the antibiotic and cytotoxicity screens of Wong et al. (2023).

Hit rate of the full screen: of about 39,000 compounds, about 3,300 (8.5%) were called active. Only a selection was taken, and actives are over-represented in it overall.

The assay deals with HepG2. The assay is described as follows: cytotoxicity call (relative viability < 0.9). The settings on record: 10 µM.
For the compound `CC(C)(O)CC(=O)NCCn1ccc2ncnc(Nc3ccc(Oc4cccc(C(F)(F)F)c4)c(Cl)c3)c21`, the cytotoxicity call is “inactive”.

As to `CCCCCCCCCCCCCCCCOc1nc2ccc(C)cc2c(=O)o1`, the cytotoxicity call is “inactive”. Consider `C=CCC[C@@H](Cc1ccc(F)cc1)C(=O)OC[C@H](Cc1c[nH]c2ccccc12)NC(=O)[C@@H](CC=C)CC(=O)N[C@@H](CO)Cc1ccccc1`, for which the cytotoxicity call is “active”. For the compound `COc1ccc(S(=O)(=O)N(C)C[C@H]2OCCCC[C@@H](C)Oc3ccc(NC(=O)Nc4cccc5ccccc45)cc3C(=O)N([C@H](C)CO)C[C@H]2C)cc1`, the cytotoxicity call was “inactive”. As for `C[C@H](CO)N1C[C@H](C)[C@H](CN(C)C)Oc2ccc(NS(=O)(=O)c3cn(C)cn3)cc2CC1=O`, the cytotoxicity call is “inactive”.

`C[C@@H]1CCCCO[C@@H](CN(C)S(=O)(=O)c2cccs2)[C@H](C)CN([C@@H](C)CO)C(=O)c2cc(NC(=O)c3ccccc3)ccc2O1`: the cytotoxicity call was “inactive”.

As for `C[C@H](CO)N1C[C@H](C)[C@H](CN(C)C(=O)Nc2ccc(F)cc2)OCCCC[C@H](C)Oc2ccc(NC(=O)NC3CCCCC3)cc2C1=O`, the cytotoxicity call is “inactive”. Consider `COc1ccc([Si](C)(C)[C@@H]2[C@@H](CCn3cc([C@H](O)c4ccccc4)nn3)O[C@]3(C(=O)N(Cc4ccc(N5C(=O)c6cccc7cccc5c67)cc4)c4ccccc43)[C@H]2C)cc1`, for which the cytotoxicity call was “active”. On to `C[C@@H]1CCCCO[C@@H](CN(C)C(=O)Nc2ccccc2)[C@H](C)CN([C@@H](C)CO)C(=O)c2cc(NS(=O)(=O)c3ccc(Cl)cc3)ccc2O1`, for which the cytotoxicity call is “inactive”. `Cc1noc(C)c1S(=O)(=O)Nc1cccc2c1O[C@@H](CN(C)S(=O)(=O)c1cn(C)cn1)[C@@H](C)CN([C@H](C)CO)C2=O`: the cytotoxicity call is “inactive”. For `C[C@](N)(Cc1ccc(O)cc1)C(=O)O` the value was “inactive”; for `C[C@H](CO)N1C[C@H](C)[C@@H](CN(C)C(=O)Nc2ccc(F)cc2)OCCCC[C@H](C)Oc2ccc(NC(=O)C3CCCCC3)cc2C1=O`, “inactive”; for `O=C(NCCCn1ccnc1)C(=O)NC[C@H]1OCCN1S(=O)(=O)c1ccc(F)cc1`, “inactive”.

As to `C[C@H]1CN([C@@H](C)CO)C(=O)Cc2cc(NC(=O)Cc3ccccc3)ccc2O[C@H]1CN(C)S(=O)(=O)c1cccs1`, the cytotoxicity call is “inactive”. Turning to `C[C@@H]1CN([C@H](C)CO)C(=O)Cc2cc(NC(=O)Cc3cn(C)c4ccccc34)ccc2O[C@@H]1CN(C)C(=O)Nc1ccc(C(F)(F)F)cc1`, the cytotoxicity call is “inactive”. On to `Cc1ccc(S(=O)(=O)N(C)C[C@@H]2OCCCC[C@H](C)Oc3ccc(NC(=O)CCC(F)(F)F)cc3C(=O)N([C@@H](C)CO)C[C@@H]2C)cc1`, for which the cytotoxicity call was “active”. As to `CN1CCN(C(=O)C[C@H]2CC[C@@H]3[C@@H](COc4ccc(NC(=O)c5cscn5)cc4C(=O)N3C)O2)CC1`, the cytotoxicity call is “inactive”. In the case of `C[C@H]1CN([C@@H](C)CO)C(=O)c2cc(NC(=O)Nc3cccc4ccccc34)ccc2O[C@@H]1CN(C)Cc1ccc(Oc2ccccc2)cc1`, the cytotoxicity call was “active”. Take `NC(=O)CSc1nnnn1-c1cccc(O)c1`: the cytotoxicity call was “inactive”.

On to `C[C@@H]1CCCCO[C@@H](CN(C)C(=O)Nc2ccc(C(F)(F)F)cc2)[C@H](C)CN([C@H](C)CO)C(=O)c2cc(NS(C)(=O)=O)ccc2O1`, for which the cytotoxicity call was “inactive”. Take `COc1ccc(S(=O)(=O)N(C)C[C@H]2Oc3c(NC(=O)Nc4cccc5ccccc45)cccc3C(=O)N([C@H](C)CO)C[C@@H]2C)cc1`: the cytotoxicity call is “active”.

Turning to `C[C@H]1CCCCO[C@H](CN(C)S(=O)(=O)c2cn(C)cn2)[C@@H](C)CN([C@@H](C)CO)C(=O)c2cc(NS(=O)(=O)c3ccc(F)cc3)ccc2O1`, the cytotoxicity call is “inactive”.

Turning to `COc1ccc(S(=O)(=O)N[C@H]2C=C[C@@H](CC(=O)NCCc3ccncc3)O[C@@H]2CO)cc1`, the cytotoxicity call was “inactive”.

Take `Cl.Cl.N=C(NCCCCCCNC(=N)NC(=N)Nc1ccc(Cl)cc1)NC(=N)Nc1ccc(Cl)cc1`: the cytotoxicity call is “active”. On to `COc1ccc(S(=O)(=O)N(C)C[C@@H]2OCCCC[C@H](C)Oc3ccc(NC(=O)NC4CCCCC4)cc3C(=O)N([C@@H](C)CO)C[C@@H]2C)cc1`, for which the cytotoxicity call is “inactive”.

Regarding `C[C@@H]1CN([C@@H](C)CO)S(=O)(=O)c2ccc(C#Cc3ccncc3)cc2O[C@@H]1CN(C)S(=O)(=O)c1ccc(F)cc1`, the cytotoxicity call was “active”. Consider `O=C(C[C@H]1CC[C@@H]2[C@H](COC[C@H](O)CN2S(=O)(=O)c2cccc(Cl)c2)O1)NC1Cc2ccccc2C1`, for which the cytotoxicity call is “inactive”.

With `CCc1ccc(CCOc2ccc(CC3SC(=O)NC3=O)cc2)nc1.Cl` (centres undefined), the cytotoxicity call was “inactive”. To `C[C@@H]1CCCCO[C@H](CN(C)C(=O)Nc2ccc(F)cc2)[C@H](C)CN([C@H](C)CO)C(=O)c2cc(NC(=O)c3ccncc3)ccc2O1` belongs “inactive”; to `C[C@@H]1CCCCO[C@@H](CN(C)CC2CCCCC2)[C@H](C)CN([C@@H](C)CO)C(=O)c2cc(NC(=O)C3CCCCC3)ccc2O1`, “inactive”.

With `COc1ccccc1C#Cc1ccc2c(c1)O[C@H](CN(C)Cc1ccncc1)[C@@H](C)CN([C@@H](C)CO)S2(=O)=O`, the cytotoxicity call is “active”. For `Oc1c(Cl)cc(Cl)c(Cl)c1Cc1c(O)c(Cl)cc(Cl)c1Cl` the value was “active”; for `COc1cccc(NC(=O)N(C)C[C@@H]2Oc3ncc(C#Cc4cccnc4)cc3C(=O)N([C@@H](C)CO)C[C@H]2C)c1`, “inactive”.

Turning to `COc1ccc(NC(=O)Nc2ccc3c(c2)C(=O)N([C@@H](C)CO)C[C@H](C)[C@H](CN(C)Cc2ccc(Oc4ccccc4)cc2)O3)cc1`, the cytotoxicity call is “inactive”.

For `Cc1cc(C)n(-c2nc(=O)cc(C)[nH]2)n1`, the cytotoxicity call is “inactive”.

Take `Cc1ccc(S(=O)(=O)Nc2ccc3c(c2)C(=O)N([C@H](C)CO)C[C@@H](C)[C@H](CN(C)C(=O)Nc2ccc(C(F)(F)F)cc2)OCCCC[C@H](C)O3)cc1`: the cytotoxicity call is “inactive”.

With `C[C@H](CO)N1C[C@H](C)[C@H](CN(C)Cc2ccc(C(=O)Nc3ccccc3N)cc2)Oc2c(NS(=O)(=O)c3ccc(Cl)cc3)cccc2C1=O`, the cytotoxicity call was “active”. As for `O=C(C[C@@H]1CC[C@H]2[C@@H](COC[C@@H](O)CN2S(=O)(=O)c2cccc(F)c2)O1)NCc1ccncn1`, the cytotoxicity call is “inactive”. For `C[C@@H]1CN([C@@H](C)CO)C(=O)Cc2cc(NC(=O)Cc3ccccc3)ccc2O[C@H]1CN(C)Cc1ccc(Cl)c(Cl)c1`, the cytotoxicity call was “inactive”. For the compound `Cc1ccc(S(=O)(=O)N(C)C[C@H]2OCCCC[C@H](C)Oc3ccc(NS(=O)(=O)c4ccc(Cl)cc4)cc3C(=O)N([C@H](C)CO)C[C@H]2C)cc1`, the cytotoxicity call is “inactive”. To `Cc1ccc(S(=O)(=O)Nc2ccc3c(c2)C(=O)N([C@H](C)CO)C[C@@H](C)[C@H](CN(C)Cc2ccccc2)OCCCC[C@H](C)O3)cc1` belongs “active”. As to `C[C@@H]1CCCCO[C@H](CN(C)S(=O)(=O)c2ccc(Cl)cc2)[C@H](C)CN([C@@H](C)CO)C(=O)c2cc(NC(=O)NC3CCCCC3)ccc2O1`, the cytotoxicity call was “inactive”. For the compound `C[C@H]1CCCCO[C@@H](CN(C)Cc2ccccc2)[C@@H](C)CN([C@@H](C)CO)C(=O)c2cc(NS(=O)(=O)c3ccc(Cl)cc3)ccc2O1`, the cytotoxicity call was “active”. Consider `C[C@@H]1CN([C@@H](C)CO)S(=O)(=O)c2ccc(C#CC3CCCC3)cc2O[C@H]1CN(C)Cc1cncnc1`, for which the cytotoxicity call was “inactive”.

As to `C[C@@H]1CCCCO[C@H](CN(C)C(=O)c2ccccc2)[C@H](C)CN([C@@H](C)CO)C(=O)c2cc(NC(=O)Nc3cccc4ccccc34)ccc2O1`, the cytotoxicity call is “inactive”.

Take `C[C@@H]1CN([C@H](C)CO)C(=O)c2cc(NC(=O)Cc3ccccc3)ccc2O[C@@H](C)CCCCO[C@H]1CN(C)S(=O)(=O)c1ccc(Cl)cc1`: the cytotoxicity call is “inactive”.

For the compound `COc1ccc(NC(=O)Nc2ccc3c(c2)CC(=O)N([C@H](C)CO)C[C@@H](C)[C@@H](CN(C)Cc2ccc(Cl)c(Cl)c2)O3)cc1`, the cytotoxicity call was “inactive”.

With `C[C@H](CO)N1C[C@H](C)[C@H](CN(C)S(=O)(=O)c2cccs2)OCCCC[C@H](C)Oc2ccc(NC(=O)Nc3ccc(F)cc3)cc2C1=O`, the cytotoxicity call was “inactive”. To `C[C@@H]1CN([C@H](C)CO)C(=O)CCCn2nncc2CO[C@@H]1CN(C)S(=O)(=O)c1ccc(Cl)cc1` belongs “inactive”; to `COc1ccc(S(=O)(=O)Nc2ccc3c(c2)C(=O)N([C@@H](C)CO)C[C@H](C)[C@@H](CN(C)C(=O)Nc2ccc(C(F)(F)F)cc2)OCCCC[C@@H](C)O3)cc1`, “active”. Regarding `C[C@@H]1CN([C@H](C)CO)C(=O)c2cccc(NC(=O)Nc3ccc(F)cc3)c2O[C@H]1CN(C)Cc1ccc(-c2ccccc2)cc1`, the cytotoxicity call is “active”. `CO[C@H]1CN(C)C(=O)c2cc(NC(C)=O)ccc2OC[C@H](C)N(S(=O)(=O)c2cn(C)cn2)C[C@H]1C`: the cytotoxicity call was “inactive”. Regarding `C[C@@H]1CCCCO[C@H](CN(C)Cc2ccc(C(F)(F)F)cc2)[C@H](C)CN([C@H](C)CO)C(=O)c2cc(NC(=O)CCC(F)(F)F)ccc2O1`, the cytotoxicity call was “inactive”. Regarding `Cc1ccc(S(=O)(=O)N(C)C[C@H]2Oc3c(NC(=O)C4CCOCC4)cccc3C(=O)N([C@@H](C)CO)C[C@H]2C)cc1`, the cytotoxicity call was “inactive”. As to `C[C@H](CO)N1C[C@H](C)[C@H](CN(C)S(C)(=O)=O)Oc2ccc(NC(=O)Cc3ccccc3)cc2C1=O`, the cytotoxicity call was “inactive”. Turning to `O=C(NCc1ccccc1)C1=C[C@H](c2ccc3c(c2)Cc2ccccc2-3)C[C@H](OCc2ccc(CO)cc2)O1`, the cytotoxicity call is “inactive”. Consider `CCc1nc2ccc(C(=O)Nc3ccc4c(c3)OCC(=O)N4)cn2c1N(CC)Cc1cccc(Br)c1`, for which the cytotoxicity call is “inactive”.

As to `O=C(c1ccccc1O)N1CCOCC1`, the cytotoxicity call was “inactive”.

`C[C@@H]1CN([C@@H](C)CO)C(=O)c2cc(NC(=O)Nc3ccccc3)ccc2O[C@@H](C)CCCCO[C@H]1CN(C)C(=O)Cc1ccccc1`: the cytotoxicity call is “inactive”.

With `C[C@@H]1CCCCO[C@H](CN(C)S(=O)(=O)c2ccccc2)[C@H](C)CN([C@H](C)CO)C(=O)c2cc(NS(C)(=O)=O)ccc2O1`, the cytotoxicity call is “inactive”.

As for `C[C@H]1CN([C@@H](C)CO)C(=O)c2ccccc2-c2ccccc2CO[C@@H]1CN(C)C(=O)Nc1ccccc1C(F)(F)F`, the cytotoxicity call was “inactive”. Take `C[C@@H]1CN([C@@H](C)CO)C(=O)Cc2cc(NC(=O)Nc3ccc(C(F)(F)F)cc3)ccc2O[C@@H]1CN(C)Cc1ccc(Oc2ccccc2)cc1`: the cytotoxicity call is “active”. For `COc1ccc([C@H]([C@H](Cc2ccccc2)OC(C)=O)N(C[C@H](/C=C/c2ccccc2)NC(=O)C(Cl)(Cl)Cl)[C@@H](Cc2ccccc2)C(OC)OC)cc1` the value was “inactive”; for `C#CC1(O)CCC2C3CCC4=CCCCC4C3C(=C)CC21CC` (centres undefined), “inactive”. `C[C@@H]1CN([C@@H](C)CO)C(=O)c2cc(NC(=O)C3CCCCC3)ccc2O[C@@H](C)CCCCO[C@H]1CN(C)Cc1ccc(Cl)c(Cl)c1`: the cytotoxicity call was “active”. As to `COc1cccc(NC(=O)N(C)C[C@H]2Oc3ncc(C#Cc4ccncc4)cc3C(=O)N([C@@H](C)CO)C[C@@H]2C)c1`, the cytotoxicity call is “active”. Consider `C[C@@H]1CN([C@@H](C)CO)C(=O)c2cc(NC(=O)C3CCCCC3)ccc2O[C@@H](C)CCCCO[C@@H]1CN(C)S(=O)(=O)c1ccc(Cl)cc1`, for which the cytotoxicity call is “inactive”. To `CCNC(=S)NCC1CC1` belongs “inactive”.
